Reference: PubChem BioAssay (EPA / NIEHS)
Inconclusive results are not listed. Activity calls are given as the source filed them. The calls were made as follows: active = hit-call score of the fitted dose curve at least 0.9, where 1 is the maximum; inconclusive = response in the unintended direction; inactive = score below 0.9.

These compounds were tested against human Retinoid X Receptor beta (RXRb), RXRB (gene 6257) (UniProt P28702) (assay: ATG_RXRb_TRANS: Attagene TRANS-FACTORIAL HepG2 Assay for human Retinoid X Receptor beta (RXRb) (AID 2283013)).
Chain of human Retinoid X Receptor beta (RXRb), RXRB (gene 6257) (P28702 whole entry, looked up, the tested form may be a part): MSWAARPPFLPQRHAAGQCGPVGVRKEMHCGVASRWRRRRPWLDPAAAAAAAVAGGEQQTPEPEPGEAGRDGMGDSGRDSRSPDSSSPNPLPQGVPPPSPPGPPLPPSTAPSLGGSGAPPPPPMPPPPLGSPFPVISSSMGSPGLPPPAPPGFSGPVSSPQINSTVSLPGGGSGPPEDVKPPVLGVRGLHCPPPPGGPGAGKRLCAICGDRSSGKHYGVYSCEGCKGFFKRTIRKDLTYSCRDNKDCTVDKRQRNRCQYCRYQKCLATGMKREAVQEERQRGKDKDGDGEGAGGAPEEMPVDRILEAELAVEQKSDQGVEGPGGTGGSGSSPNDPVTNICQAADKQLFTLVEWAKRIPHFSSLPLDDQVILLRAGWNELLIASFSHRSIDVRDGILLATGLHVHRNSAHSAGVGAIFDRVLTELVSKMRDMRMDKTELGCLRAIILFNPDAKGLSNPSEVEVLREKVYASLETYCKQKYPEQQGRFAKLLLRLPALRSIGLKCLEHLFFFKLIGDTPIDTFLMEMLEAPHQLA
Method in brief: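 HepG2 cells transiently transfected with multiplexed reporter units driven by GAL4-UAS and exogenous chimeric NR-Gal4 proteins; treated 24 h. Reporter mRNA measured by RT-PCR, 6-FAM labelling and capillary electrophoresis; gain-of-signal fitted versus DMSO baseline.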
In the case of `C=C(C)CCO`, the AC50 is reported as 63.9 µM (active). For `CC(=O)NS(=O)(=O)c1ccc(N)cc1`, the outcome was “inactive”. With `CCCCCCCCCCc1ccccc1` the AC50 was 49.1 µM (active). With `CCCCCCCCCCOC(C)=O` the outcome was “inactive”. In the case of `CC(C)(C)C(=O)C=Cc1ccc(Cl)cc1`, the AC50 is reported as 24.4 µM (active). `C[C@]12CCC(=O)C=C1CC[C@@H]1[C@@H]2C(=O)C[C@@]2(C)[C@H]1CC[C@]2(O)C(=O)CO` was tested, and the outcome was “inactive”. In the case of `NC(=O)C1CO1` (centres undefined), the outcome is reported as “inactive”. `COc1ccc([C@@H]2CC(=O)c3c(O)cc(O[C@@H]4O[C@H](CO[C@@H]5O[C@@H](C)[C@H](O)[C@@H](O)[C@H]5O)[C@@H](O)[C@H](O)[C@H]4O)cc3O2)cc1OC` was tested, and the outcome was “inactive”. `O=Nc1ccc(O)cc1` was tested, and the outcome was “inactive”. For `C=CC(=O)OCCOC(=O)C=C`, the outcome was “inactive”. `O=C1CCCCCN1SSN1CCCCCC1=O` was tested, and the outcome was “inactive”. In the case of `CNC(=S)NN`, the outcome is reported as “inactive”. For `O=C1c2ccccc2C(=O)C1c1nc2ccccc2c(Br)c1O`, the outcome was “inactive”. For `C=C(C)[C@H]1CC=C(C)CC1`, the outcome was “inactive”. For `CCCOC(=O)CCCCC(=O)OCCC`, the outcome was “inactive”. With `Cc1ccc(N)c([N+](=O)[O-])c1` the outcome was “inactive”. With `CCCCC(CC)COCC1CO1` (centres undefined) the outcome was “inactive”. `Cc1cccc(C(=O)O)c1` was tested, and the outcome was “inactive”. For `CC(C)(C)c1ccc(N)cc1`, the outcome was “inactive”. `CC(C)(C)C(=O)CCc1ccc(Cl)cc1` was tested, and the outcome was “inactive”. In the case of `OCCCS`, the outcome is reported as “inactive”. In the case of `CCOCC(=O)O`, the outcome is reported as “inactive”. `O=C1OC(=O)c2cc(Oc3ccc4c(c3)C(=O)OC4=O)ccc21` was tested, and the outcome was “inactive”. In the case of `COc1c2ccoc2cc2oc(=O)ccc12`, the outcome is reported as “inactive”. In the case of `Cc1ccc(OC(=O)CC(C)C)cc1`, the outcome is reported as “inactive”. For `c1ccc(CCCc2ccncc2)cc1`, the outcome was “inactive”. `Cc1c(C)c([N+](=O)[O-])c(C(C)(C)C)c([N+](=O)[O-])c1C` was tested, and the AC50 was 1.7 µM (active). `CC1=CC[C@H](C(C)C)C=C1` was tested, and the AC50 was 40.2 µM (active). For `CCOC(=O)[C@H](C)O`, the outcome was “inactive”. In the case of `CC(=O)Oc1ccc(C)cc1`, the outcome is reported as “inactive”. For `Cc1ccc(N/N=c2\c(=O)cc/c(=N/Nc3ccc(S(=O)(=O)O)cc3)c2=O)c(C)c1`, the outcome was “inactive”. `Nc1ccc(-c2ccc(F)cc2)cc1` was tested, and the outcome was “inactive”. With `Cc1cc(=O)n(-c2ccccc2)n1C` the outcome was “inactive”. For `CC(=O)OCC(=O)[C@@]12N=C(C)O[C@@H]1C[C@H]1[C@@H]3CCC4=CC(=O)C=C[C@]4(C)[C@H]3[C@@H](O)C[C@@]12C`, the AC50 was 1.62 µM (active).
